Experimental data published in PubChem BioAssay (NCI).
About 79,000 compounds went through this panel and 15% of them were active in at least one assay; those are over-represented in the sample as a whole. Active and inactive are the calls of the source. Cut-off read from the data, not from the text of the source: active = growth inhibition above about 70%; inactive = the rest.

What was measured:
[1] = NCI Yeast Anticancer Drug Screen. Data for the mec2-1 strain (AID 157); details: S. cerevisiae mec2-1 strain, active compounds read high
Method in brief: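 Cells of the genetically defined mec2-1 yeast strain are incubated with test compound. Inhibition of growth is calculated against vehicle-treated controls.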

[2] = NCI Yeast Anticancer Drug Screen. Data for the rad14 strain (AID 159);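 note: 0% = growth of vehicle-treated control cultures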; details: S. cerevisiae rad14 strain growth inhibition, active compounds read high
Method in brief: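 Vehicle-treated cultures served as the baseline for growth inhibition of a DNA repair-mutant yeast strain exposed to each compound.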

[3] = NCI Yeast Anticancer Drug Screen. Data for the sgs1 mgt1 strain (AID 161);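 note: 0% = growth of cultures given vehicle only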; details: S. cerevisiae sgs1 mgt1 strain, active compounds read high
Method in brief: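 Read-out: growth inhibition vs vehicle controls. Cells: mutant yeast strain deficient in DNA damage repair.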

[4] = NCI Yeast Anticancer Drug Screen. Data for the cln2 rad14 strain (AID 165);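 note: 0% = growth equal to vehicle treated cultures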; details: S. cerevisiae cln2 rad14 strain, active compounds read high
Method in brief: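 The screen exposed genetically defined yeast (cln2 rad14) to test compounds and scored growth inhibition relative to vehicle-treated controls.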

[5] = NCI Yeast Anticancer Drug Screen. Data for the bub3 strain (AID 167); details: S. cerevisiae bub3 mutant strain, active compounds read high
Method in brief: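 Inhibition values come from growth of compound-treated mutant yeast normalised to vehicle-treated controls.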

[6] = NCI Yeast Anticancer Drug Screen. Data for the wt2 strain (AID 169);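 note: 0% = growth of vehicle-treated yeast cultures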; details: S. cerevisiae wt2 strain growth inhibition, active compounds read high
Method in brief: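 Steps: yeast strain treated with compound; growth recorded; inhibition calculated relative to cultures given vehicle alone.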

[7] = NCI Yeast Anticancer Drug Screen. Data for the mlh1 strain (AID 171);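 note: 0% = growth of vehicle-treated control cultures of the same strain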; details: S. cerevisiae mlh1 strain growth inhibition, active compounds read high
Method in brief: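 Yeast screen: mutant strain plus compound, growth scored against vehicle control wells.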

[8] = NCI Yeast Anticancer Drug Screen. Data for the sgs1 strain (AID 173);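 note: 0% = growth of vehicle-only control cultures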; details: S. cerevisiae sgs1 mutant, active compounds read high
Method in brief: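 Inhibition of yeast growth served as the measure. The mutant strain was treated with each compound, and growth was normalised to cultures receiving vehicle alone.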

[9] = NCI Yeast Anticancer Drug Screen. Data for the mlh1 rad18 strain (AID 175); details: S. cerevisiae mlh1 rad18 strain growth inhibition, active compounds read high
Method in brief: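 Compound-treated yeast growth, normalised to vehicle controls. Strain bears defined DNA repair mutations.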

[10] = NCI Yeast Anticancer Drug Screen. Data for the rad18 strain (AID 177); details: S. cerevisiae rad18 mutant growth inhibition, active compounds read high
Method in brief: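 Inhibition values reflect reduced yeast growth compared with vehicle-treated controls, using a strain engineered with a DNA damage repair defect.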

[11] = NCI Yeast Anticancer Drug Screen. Data for the rad52 strain (AID 147);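 note: 0% = growth of vehicle-treated control cultures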; details: S. cerevisiae rad52 mutant growth inhibition, active compounds read high
Method in brief: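 Genetically altered yeast (DNA damage repair defect) treated with compound; inhibition calculated relative to vehicle.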

[12] = NCI Yeast Anticancer Drug Screen. Data for the wt1 strain (AID 149);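 note: 0% = growth of vehicle-treated wt1 cultures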; details: S. cerevisiae wt1 strain (SPY 50644) growth inhibition, active compounds read high
Method in brief: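 Vehicle-normalised growth inhibition; strain wt1; compound exposure.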

[13] = NCI Yeast Anticancer Drug Screen. Data for the rad50EPP+ strain (AID 151);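 note: 0% = growth of vehicle-treated control cultures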; details: S. cerevisiae rad50 mutant strain, active compounds read high
Method in brief: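 Strain rad50EPP+; compound exposure; % growth inhibition vs vehicle.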

[14] = NCI Yeast Anticancer Drug Screen. Data for the rad50 strain (AID 155);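 note: 0% = growth of vehicle-only cultures of the same strain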; details: S. cerevisiae rad50 strain growth inhibition, active compounds read high
Method in brief: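 A DNA repair-deficient yeast mutant serves as the test organism; compound-induced growth inhibition is calculated against vehicle-treated cells.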

[15] = NCI Yeast Anticancer Drug Screen. Data for the CLN2oe strain (AID 163);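 note: 0% = growth of vehicle-only control cultures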; details: S. cerevisiae CLN2oe strain, active compounds read high
Method in brief: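 Strain altered in cell-cycle control, incubated with compound; growth compared to solvent-treated controls.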

[16] = NCI Yeast Anticancer Drug Screen. Data for the mgt1 strain (AID 153); details: S. cerevisiae mgt1 mutant growth inhibition, active compounds read high
Method in brief: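 Read-out: yeast growth inhibition vs vehicle control. Strain mgt1, drawn from a panel altered in DNA damage repair or cell cycle control.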

[17] = at 5.0 µM (retest, dose inferred, filed as 0.5)
[18] = at 50.0 µM (retest, dose inferred, filed as 5.0)

Measured: growth inhibition

Nc1nc(-c2ccccc2)c(-c2ccccc2)[se]1
active: [3]; at 50.0 µM 86.2%
inactive: [1]; [17] 11% | [1]; at 11.0 µM 0% | [1]; at 33.0 µM 3% | [1]; [18] 10% | [1]; at 50.0 µM 22.9% | [1]; at 100.0 µM 7% | [2]; at 1.2 µM 5% | [2]; at 3.7 µM 3% | [2]; at 11.0 µM 4% | [2]; at 33.0 µM 13% | [2]; at 100.0 µM 28% | [3]; [17] 10% | [3]; [18] 23% | [4]; [17] 11% | [4]; [18] 2% | [4]; at 50.0 µM -11.8% | [5]; at 1.2 µM -2% | [5]; at 3.7 µM -2% | [5]; [17] 3% | [5]; at 11.0 µM -3% | [5]; at 33.0 µM 3% | [5]; [18] 1% | [5]; at 50.0 µM 41.3% | [5]; at 100.0 µM 5% | [6]; at 1.2 µM -10% | [6]; at 3.7 µM -9% | [6]; at 11.0 µM -14% | [6]; at 33.0 µM -9% | [6]; at 100.0 µM -10% | [7]; at 1.2 µM 0% | [7]; at 3.7 µM 2% | [7]; at 11.0 µM 0% | [7]; at 33.0 µM 6% | [7]; at 100.0 µM 17% | [8]; at 1.2 µM -18% | [8]; at 3.7 µM 7% | [8]; at 11.0 µM 11% | [8]; at 33.0 µM 6% | [8]; at 100.0 µM 32% | [9]; [17] 6% | [9]; [18] 10% | [9]; at 50.0 µM 62.5% | [10]; at 1.2 µM 5% | [10]; at 3.7 µM 8% | [10]; at 11.0 µM 6% | [10]; at 33.0 µM 15% | [10]; at 100.0 µM 51%

O=[N+]([O-])c1ccc(C=Cc2ccccc2)cc1.[C-]#[O+].[C-]#[O+].[C-]#[O+].[Cr]
active: [11]; at 11.0 µM 70% | [11]; at 33.0 µM 88% | [11]; at 100.0 µM 82% | [12]; at 100.0 µM 79% | [13]; at 33.0 µM 71% | [14]; at 33.0 µM 83% | [14]; [18] 95% | [14]; at 50.0 µM 76.9% | [14]; at 100.0 µM 79% | [1]; at 33.0 µM 71% | [1]; [18] 86% | [1]; at 50.0 µM 79.8% | [1]; at 100.0 µM 72% | [2]; at 33.0 µM 83% | [2]; at 100.0 µM 82% | [3]; [18] 95% | [15]; at 100.0 µM 70% | [4]; [18] 91% | [4]; at 50.0 µM 70.9% | [5]; [18] 91% | [5]; at 100.0 µM 82% | [6]; at 33.0 µM 80% | [6]; at 100.0 µM 83% | [7]; at 100.0 µM 71% | [9]; [18] 96% | [10]; at 1.2 µM 70% | [10]; at 3.7 µM 93% | [10]; at 11.0 µM 94% | [10]; at 33.0 µM 89% | [10]; at 100.0 µM 86%
inactive: [11]; at 1.2 µM 8% | [11]; at 3.7 µM 28% | [12]; at 1.2 µM -2% | [12]; at 3.7 µM -1% | [12]; at 11.0 µM 1% | [12]; at 33.0 µM 65% | [13]; at 1.2 µM 10% | [13]; at 3.7 µM 32% | [13]; at 11.0 µM 62% | [13]; at 100.0 µM 67% | [14]; at 1.2 µM 6% | [14]; at 3.7 µM 18% | [14]; [17] 39% | [14]; at 11.0 µM 54% | [1]; at 1.2 µM 0% | [1]; at 3.7 µM 1% | [1]; [17] 5% | [1]; at 11.0 µM 8% | [2]; at 1.2 µM 3% | [2]; at 3.7 µM 12% | [2]; at 11.0 µM 53% | [3]; [17] 44% | [3]; at 50.0 µM 66% | [15]; at 1.2 µM -3% | [15]; at 3.7 µM -9% | [15]; at 11.0 µM -16% | [15]; at 33.0 µM 69% | [4]; [17] 10% | [5]; at 1.2 µM 2% | [5]; at 3.7 µM 10% | [5]; [17] -19% | [5]; at 11.0 µM 2% | [5]; at 33.0 µM 67% | [5]; at 50.0 µM 69.5% | [6]; at 1.2 µM -1% | [6]; at 3.7 µM -1% | [6]; at 11.0 µM 7% | [7]; at 1.2 µM -1% | [7]; at 3.7 µM -1% | [7]; at 11.0 µM 9% | [7]; at 33.0 µM 65% | [9]; [17] 68% | [9]; at 50.0 µM 62.1%

C[C@]12CCC3[C@@H](CC[C@@H]4c5nonc5CC[C@]34C)C1CCC2=O (some centres undefined)
inactive: [11]; at 1.2 µM 13% | [11]; at 3.7 µM 22% | [11]; at 11.0 µM 52% | [12]; at 1.2 µM 0% | [12]; at 3.7 µM -1% | [12]; at 11.0 µM 8% | [12]; at 33.0 µM 38% | [12]; at 100.0 µM 65% | [13]; at 1.2 µM 4% | [13]; at 3.7 µM 7% | [13]; at 11.0 µM 16% | [13]; at 33.0 µM 29% | [13]; at 100.0 µM 24% | [16]; at 1.2 µM 20% | [16]; at 3.7 µM 29% | [16]; at 11.0 µM 52% | [14]; at 1.2 µM 14% | [14]; at 3.7 µM 18% | [14]; [17] 27% | [14]; at 11.0 µM 65% | [14]; [18] 67% | [1]; at 1.2 µM 6% | [1]; at 3.7 µM 3% | [1]; [17] 15% | [1]; at 11.0 µM 29% | [1]; at 33.0 µM 54% | [1]; [18] -11% | [1]; at 50.0 µM 47.6% | [3]; [17] 33% | [3]; [18] 69% | [15]; at 1.2 µM 38% | [15]; at 3.7 µM 41% | [15]; at 11.0 µM 48% | [15]; at 33.0 µM 47% | [15]; at 100.0 µM 51% | [4]; [17] 39% | [4]; [18] 54% | [4]; at 50.0 µM 67.7% | [5]; at 1.2 µM 16% | [5]; at 3.7 µM 19% | [5]; [17] -11% | [5]; at 11.0 µM 38% | [5]; at 33.0 µM 61% | [5]; [18] 59% | [6]; at 1.2 µM 3% | [6]; at 3.7 µM 2% | [6]; at 11.0 µM 32% | [7]; at 1.2 µM 8% | [7]; at 3.7 µM 11% | [7]; at 11.0 µM 29% | [8]; at 1.2 µM 19% | [8]; at 3.7 µM 26% | [8]; at 11.0 µM 66% | [9]; [17] 37% | [9]; [18] 63% | [10]; at 1.2 µM 24% | [10]; at 3.7 µM 22% | [10]; at 11.0 µM 50%
active: [11]; at 33.0 µM 82% | [11]; at 100.0 µM 85% | [16]; at 33.0 µM 84% | [16]; at 100.0 µM 90% | [14]; at 33.0 µM 80% | [14]; at 50.0 µM 87.3% | [14]; at 100.0 µM 87% | [1]; at 100.0 µM 79% | [3]; at 50.0 µM 87.6% | [5]; at 50.0 µM 78.2% | [5]; at 100.0 µM 72% | [6]; at 33.0 µM 83% | [6]; at 100.0 µM 83% | [7]; at 33.0 µM 80% | [7]; at 100.0 µM 86% | [8]; at 33.0 µM 92% | [8]; at 100.0 µM 93% | [9]; at 50.0 µM 80.8% | [10]; at 33.0 µM 78% | [10]; at 100.0 µM 83%
